# Values joined by “and” are separate entries in the source; they are usually repeats but may differ in a detail not shown here. Identical values can stand only once. Results filed as inconclusive are left out. Unmarked numbers belong to inactive results. Active and inactive are the calls of the source. Calls follow the shape of the dose curve; as a rule, active = well fitted cell-killing curve with a large enough effect in the repeat runs (not every such curve was filed as active); inconclusive = weak or mixed curves, or effect the other way; inactive = no such curve, though single readings can be large or run the other way.
# Assay: qHTS assay to identify small molecule antagonists of the estrogen related receptor signaling pathway with the pleiotropic PPARgamma coactivator (PGC) from Tox21 10K library - cell viability counter screen (AID 1224840); also: nearly all actives have a fitted effect of over 40% in size
# Conditions: PGC/ERR reporter cells viability, CellTiter-Fluor, 17.5 h; series mostly up to 92.4 µM; viability change, negative = cytotoxic: at the top concentration
# Text: National Center for Advancing Translational Sciences [NCATS]
# NIH Chemical Genomics Center [NCGC]
# U.S. Environmental Protection Agency [EPA]
# National Institutes of Environmental Health Sciences [NIEHS]
# National Toxicology Program [NTP]
# U.S. Food and Drug Administration [FDA]
# Estrogen related receptors (ERRs), the first orphan nuclear receptors discovered, play an important role in the control of cellular energy metabolism. ERRs are required for high-energy production in response to the environmental challenges. The pleiotropic PPARgamma coactivator (PGC) is a major partner of ERR and a key regulator in energy homeostasis. Together they have been implicated in the etiology of metabolic disorders such as Type 2 diabetes and metabolic syndrome. ERR-alpha was also identified as an adverse marker for breast cancer progression; ERR-alpha-positive tumors have a poor prognosis. To screen and to identify environmental compounds that perturb the ERR and PGC/ERR signaling pathways could provide valuable information for potential therapeutic or preventive measures in the treatment of metabolic disease. To differentiate true PGC/ERR antagonists or agonist from cytotoxic substances, the assay is multiplexed with cell viability assay.
# Tox21 Assay Protocol Summary:
# The PGC/ERR cells were dispensed at 2,000 cells/5 ul/well in 1536-well white plates using a Multidrop dispenser. After the assay plates were incubated at a 37 C/5% CO2 incubator for 6 hours, 23 nL of compounds dissolved in DMSO, positive and negative controls or DMSO only was transferred to the assay plate by a pin tool. The plates were incubated at 37 C for 17.5 hours. 1 ul/well of CellTiter-Fluor reagent was added into the assay plates using a Flying Reagent Dispenser. After 30-minute incubation at 37 C/5% CO2, the fluorescence intensity in the plates was measured using a ViewLux plate reader.
# % is scaled to controls: 0 for no effect and ±100 for the full control effect; potency is read from the fitted curve at half-maximal effect.
SMILES,"viability change, negative = cytotoxic",Potency
OCCSSCCO,7.27%,–
CC(C)(C)NCC(O)c1ccccc1Cl (stereo not given),2.04% [at 42.5 µM],–
CN(C)C(=O)Nc1cccc(OC(=O)NC(C)(C)C)c1,1.44%,–
CCCN(CCC)c1c([N+](=O)[O-])cc(C(C)C)cc1[N+](=O)[O-],–,inactive
C[CH2][Hg][S]c1ccccc1C(=O)O,–,4.33 µM (active) and 11.9 µM (active)
CN1C(=O)CN=C(c2ccccc2)c2cc([N+](=O)[O-])ccc21,-9.44% [at 42.5 µM],–
C[N+](C)(C)CC1CO1 (stereo not given),1.59%,–
CCCN(CCC)C(=O)Cc1c(-c2ccc(Cl)cc2)nc2ccc(Cl)cn12,-16.5% [at 42.5 µM],–
CC[N+]1(CCOC(=O)C(O)(c2ccccc2)c2ccccc2)CCCCC1,1.69% [at 42.5 µM],–
CC(C)c1ccc(OP(=O)(Oc2ccc(C(C)C)cc2)Oc2ccc(C(C)C)cc2)cc1,–,inactive
CC1(C)CC(=O)CC(C)(C)N1[O],9.61%,–
CC(C)(C)c1ccc(CCOc2ncnc3ccccc23)cc1,3.86%,–
O=[N+]([O-])c1cc(Cl)c(Cl)cc1Cl,-1.95%,–
CCC[N+](CCC)(CCC)CCC,0.277%,–
CCOC(=O)c1cn2nc(OP(=S)(OCC)OCC)cc2nc1C,-20.1%,–
O=C(NC(=O)c1cc(F)c(F)cc1Cl)Nc1cc(F)ccc1N1CCC(C(=O)O)CC1,3.77% [at 42.5 µM],–
SCc1ccccc1,0.941%,–
C#CC(O)(C=CCl)CC (stereo not given),2.22% [at 42.5 µM],–
O=C(Cc1ccccc1)c1ccccc1,2.78%,–
Oc1cccc(Cl)c1,0.191%,–

SMILES,"viability change, negative = cytotoxic",Potency
COC1CC(=C(c2cccs2)c2cccs2)C[N+](C)(C)C1 (stereo not given),3.89% [at 42.5 µM],–
C[N+]1(CCF)[C@@H]2CC[C@H]1CC(OC(=O)C(O)(c1ccccc1)c1ccccc1)C2 (stereo not given in full),4.28% [at 42.5 µM],–
N#CC(C#N)=C(C#N)C#N,-20.2%,–
N#CC(C#N)=Cc1ccc(O)c(O)c1,1.09% [at 42.5 µM],–
C=CC(C)(CCC=C(C)C)OC(=O)c1ccccc1N (stereo not given),6.93%,–
Cc1cnc(C2=NC(C)(C(C)C)C(=O)N2)c(C(=O)O)c1 (stereo not given),0.437%,–
C=CCc1ccccc1O,-0.308%,–
CCCCCCCCn1sccc1=O,–,30.7 µM (active) and 11.4 µM (active)
CON(C)C(=O)Nc1ccc(Cl)cc1,2.18%,–
CN(C)c1ccc(N=O)cc1,–,19.4 µM (active) and 30.6 µM (active)
C=CCOC(=O)C(C)(C)OC(=O)c1cc(-n2c(=O)cc(C(F)(F)F)n(C)c2=O)ccc1Cl,-14.7%,–
CCCC[N+]1(C)[C@@H]2CC(OC(=O)[C@H](CO)c3ccccc3)C[C@H]1[C@@H]1O[C@@H]12 (stereo not given in full),0.246% [at 42.5 µM],–
O=C(O)C(F)(F)C(F)(F)C(F)(F)C(F)(F)C(F)(F)C(F)(F)C(F)(F)C(F)(F)F,-9.23%,–
CCOC(C(=O)OCCN(C)C)(c1ccccc1)c1ccccc1,4.63% [at 42.5 µM],–
N#CC1(N=NC2(C#N)CCCCC2)CCCCC1,5.76%,–
CCCCCCCCCCCCCCCl,0.443%,–
CN1CC[C@]23c4c5ccc(O)c4O[C@H]2[C@@H](O)CC[C@H]3[C@H]1C5,0.649%,–
O=C1CC[C@@]2(O)[C@H]3Cc4ccc(O)c5c4[C@@]2(CCN3CC2CC2)[C@H]1O5,3.04% [at 42.5 µM],–
CN(C)N,6.33%,–
O=C(O)CCCOc1ccc(Cl)cc1Cl,–,inactive
